# Screening results as filed in PubChem BioAssay.
# pPAFAH FP inh: inhibitors of human plasma PAF acetylhydrolase (pPAFAH). Q13093. recombinant pPAFAH, FP-rhodamine probe fluorescence polarization. inhibition, % at 3.39 µM. actives 1.5% (n = 330,000). AID 463082;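 active means inhibition above the mean inhibition across the screen plus 3 SD, cut at about 25% in these data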;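 further: inhibitors block binding of the rhodamine activity-based probe so polarization drops; 0% = enzyme with DMSO and 100% = wells lacking pPAFAH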
# PAFAH2 inh: inhibitors of human PAFAH2 | Q99487 | recombinant PAFAH2, FP-rhodamine activity probe, fluorescence polarization | inhibition, % at 3.39 µM | actives 0.99% (n = 340,000) | AID 492956;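 active means inhibition above the mean over all tested compounds plus 3 SD, cut at about 30% in these data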;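 further: inhibitors block probe labeling of enzyme so polarization drops; 0% = enzyme with DMSO and 100% = wells lacking PAFAH2 protein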
# PAFAH1B2 FP inh: inhibitors of human PAFAH1B2. P68402. recombinant PAFAH1B2, FP-rhodamine activity probe, fluorescence polarization. inhibition, % at 3.39 µM. actives 1.2% (n = 340,000);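 active means inhibition above the mean of all tested compounds plus 3 SD, cut at about 24% in these data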;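 further: 0% = enzyme with DMSO and 100% = wells lacking PAFAH1B2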
# ZTA counter: blocks Epstein-Barr virus ZTA, an EBNA-1 counter-screen | P03206 | ZTA-DNA binding, fluorescence polarization | inhibition, % at 11 µM | actives 0.15% (n = 320,000) | AID 2234; in the data active means inhibition above about 33%
# Target sequence (P03206 whole entry, looked up): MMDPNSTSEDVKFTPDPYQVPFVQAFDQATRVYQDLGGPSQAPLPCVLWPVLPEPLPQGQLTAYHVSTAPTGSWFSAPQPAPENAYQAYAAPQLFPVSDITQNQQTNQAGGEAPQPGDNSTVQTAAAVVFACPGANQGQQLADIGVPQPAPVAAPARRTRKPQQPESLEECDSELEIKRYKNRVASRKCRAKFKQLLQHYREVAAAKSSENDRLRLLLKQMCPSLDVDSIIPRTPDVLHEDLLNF
# EBNA-1 inhibitor: blocks EBNA-1 binding to DNA. EBNA-1 DNA binding, fluorescence polarization. inhibition, % at 14.8 µM. actives 0.34% (n = 300,000). AID 1950; in the data active means inhibition above about 28%
# PAFAH1B3 inh: blocks human PAF acetylhydrolase 1B catalytic subunit 3; inhibition, % at 3.39 µM; actives 0.28% (n = 340,000); Q15102; recombinant PAFAH1B3, FP-rhodamine probe, fluorescence polarization; AID 492972;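 active means inhibition above the screen-wide average of all tested compounds plus 3 SD, cut at about 25% in these data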;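 further: 0% = enzyme with DMSO only and 100% = wells lacking PAFAH1B3 protein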
# Target sequence (Q15102 whole entry, looked up): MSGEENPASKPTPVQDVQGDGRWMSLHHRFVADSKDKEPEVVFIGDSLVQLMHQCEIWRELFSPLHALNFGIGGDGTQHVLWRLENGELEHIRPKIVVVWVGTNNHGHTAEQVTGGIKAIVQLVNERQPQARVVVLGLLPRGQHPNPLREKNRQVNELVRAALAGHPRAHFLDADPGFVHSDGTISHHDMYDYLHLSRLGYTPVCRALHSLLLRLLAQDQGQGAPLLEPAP
# * hit, by the source's call; x = not tested or not shown; ! = a repeat was not active. In the library only some 2.9% were active in any assay of this set; here they are far more common.
SMILES,pPAFAH FP inh,PAFAH2 inh,PAFAH1B2 FP inh,ZTA counter,EBNA-1 inhibitor,PAFAH1B3 inh
C=CCC(CC=C)(NC(=O)c1ccccc1C)c1ccccc1,-4,6,25*,-5,-8,4
O=C(CCc1nnc(CCCc2ccccc2)o1)NCCc1ccco1,6,0,14,-22,2,5
COc1ccccc1NC(=O)C1CCN(C(=O)NCc2ccccc2)CC1,32*,6,5,1,-4,8
CC(NC(=O)COC(=O)COc1ccc(Cl)cc1)c1ccccc1 (configuration not stated),15,1,18,x,x,2
N=C1/C(=C/c2coc3ccccc3c2=O)C(=O)N=C2SC(c3ccco3)=NN12,22,x,x,11,3,x
O=C1/C(=C\c2cc([N+](=O)[O-])ccc2O)SC(=S)N1Cc1ccc(Cl)cc1,-16,-91,-212,7,4,-124
Cc1ccccc1Nc1nnc(SCC(=O)c2c(N)n(C3CC3)c(=O)[nH]c2=O)s1,x,4,3,x,x,9
Cc1ccc(S(=O)(=O)Nc2ccc(Cl)cc2C(=O)c2ccc(F)cc2)cc1,5,5,43*,-12,14,5
Cc1cc(=O)[nH]c(SCc2ccc(Cl)cc2Cl)n1,9,22,29*,10,5,-3
Cc1nc(Nc2cccc(C(C)O)c2)c2nnn(Cc3ccccc3F)c2n1 (configuration not stated),1,-11,3,1,-7,-3
CC(C)(C)c1ccc(C(=O)NCCC(=O)N2CCN(c3ncccn3)CC2)cc1,0,1,30*,-11,-14,-1
CCc1nnc(SCc2ccc([N+](=O)[O-])cc2)nc1CC,-8,3,-3,3,-1,-4
CCC(C)NC(=O)c1ccc(CSCc2ccc(Cl)cc2)o1 (configuration not stated),16,6,11,-8,-11,10
CCOc1ccc(NC(=O)C23CC4CC(C2)CC(c2ccccc2)(C4)C3)cc1,4,5,27*,-1,-8,8
CC(C)Cn1c(N)c(C(=O)COC(=O)[C@@H]2CCCN2C(=O)c2cccs2)c(=O)n(C)c1=O,4,-4,5,-7,-1,8
Cc1ccccc1C(=O)OCCN(C)Cc1ccccc1,5,-3,1,-21,4,1
CCSc1n[nH]c2nc3c(c(=O)n12)C1(CCCCC1)Cc1ccccc1-3,4,58*,82*,-22,-13,3
O=C(Oc1ccccc1)c1ccc2c(c1)C(=O)N(Cc1ccncc1)C2=O,5,-2,3,-6,-6,-1
CC1(C)CSC(=NCc2ccccc2)N1C(=O)c1cccc([N+](=O)[O-])c1,1,1,4,10,5,2
CCNC(=O)COC(=O)/C=C/c1cccc(F)c1,1,10,2,-10,2,0
Cn1c(=O)c2c(ncn2CC(=O)Nc2nc(-c3ccccc3Cl)cs2)n(C)c1=O,-1,0,3,-9,27*,7
CCc1ccc(-c2cc(C)no2)cc1S(=O)(=O)N1CCN(c2cc(C)ccc2C)CC1,-4,-2,-3,7,-16,2
CC(C)(C)C1CCc2c(sc(NC(=O)C3CC=CCC3C(=O)O)c2C#N)C1 (configuration not stated),31*,12,59*,9,-3,10
Cc1cc2c(cc1S(=O)(=O)Nc1ccc(OC(F)(F)F)cc1)OCC(=O)N2,34*,2,14,9,-7,8
CC(=O)N1CCN(c2ccc(NCc3cccc4ccccc34)cc2)CC1,31*,5,-1,-12,-4,6
SMILES,pPAFAH FP inh,PAFAH2 inh,PAFAH1B2 FP inh,ZTA counter,EBNA-1 inhibitor,PAFAH1B3 inh
O=C(N/N=C/c1ccc([N+](=O)[O-])o1)c1cn(-c2ccccc2)nc1-c1ccccc1,27*,-4,-1,-1,-2,7
COc1oc(C(=O)NC2CCCCC2)c(-c2ccc(Cl)cc2)c1S(=O)(=O)c1ccccc1,x,5,32*,x,x,-1
O=C(O)c1ccc(-n2c(O)c(C=C3N=c4ccccc4=N3)sc2=S)cc1,24,-2,8,-10,-1,3
CCN(CC)S(=O)(=O)c1ccc2c(c1)nc(SC(C)C(N)=O)n2-c1ccc(OC)cc1 (configuration not stated),26*,5,-2,6,-6,2
CN1C(=O)c2cccc3c(Cl)ccc(c23)C1=O,3,5,-1,4,4,-2
O=C(O)CCc1ccc(-c2ccc(Br)cc2)n1-c1ccc(O)cc1,x,1,33*,x,x,0
COc1cccc(OC)c1OCCN1CCN(C(c2ccccc2)c2ccccc2)CC1,5,8,-5,4,-3,4
CC1(C)Cc2c(C#N)c(N3CCN(C(=O)c4ccco4)CC3)nc(-c3ccco3)c2CS1,32*,17,-3,0,-4,2
CC(=O)OCc1c(C(F)(F)F)nn(C)c1SCc1ccc(Cl)cc1,2,2,30*,1,-2,3
Cc1cc(C(C)(C)C)cc(S(=O)(=O)Nc2cccc(C(=O)O)c2)c1C,3,3,30*,8,3,6
Cc1ccc(CNC(=O)C(=O)NCC2CCCN2S(=O)(=O)c2cc(C)ccc2C)cc1 (configuration not stated),9,2,28*,1,-2,7
O=C(COC(=O)c1cccc(S(=O)(=O)N2CCCCC2)c1)NCc1ccccc1,x,11,8,x,x,3
Cc1ccc(CCNS(=O)(=O)c2cc(Br)cnc2N)cc1,1,4,15,3,0,-1
O=C(/C=C/c1ccc(-c2ccccc2)o1)c1ccccc1,27*,6,-1,2,11,8
N#Cc1c(Nc2ccccc2)sc(C(=O)c2ccc(F)cc2)c1N,17,7,30*,12,-8,6
CN1/C(=C\C(=O)c2ccco2)C(C)(C)c2ccccc21,-9,-76,-47,147*,39*,-48
O=C(N/C(=C\c1ccco1)C(=O)N1CCCC1CO)c1ccccc1 (configuration not stated),2,2,2,4,-4,9
Cc1c(NC(=O)C(C)OC(=O)c2ccc(Cl)nc2)c(=O)n(-c2ccccc2)n1C (configuration not stated),-3,-10,2,-11,-4,8
COc1ccccc1OCC(=O)NCCSCc1cccc(Cl)c1,1,-5,0,-4,-9,2
CN1CCN(C(=O)CSc2nc(-c3cccs3)cc(-c3cccs3)c2C#N)CC1,28*,19,4,8,6,6
N/C(=N\OC(=O)CCC1CCCC1)c1ccc([N+](=O)[O-])cc1,7,13,29*,1,1,4
O=C(CNc1cc(S(=O)(=O)N2CCCC2)ccc1OCC(F)(F)F)Nc1ccc(SC(F)F)cc1,7,-19,0,7,8,-5
